# In PubChem BioAssay AID925 (National Center for Advancing Translational Sciences (NCATS), 2007):
# Several values for one entry are separate records, joined by “and”; a condition that tells them apart may be missing. Equal entries are not always repeated. Screen size: about 65,000 compounds; about 40 (0.06%) were called active. A call without a number means that no potency is given here. The call rests on the fitted dose curve; in most records, active means well fitted activation curve with a large enough effect; inconclusive means small, poorly fitted or top-dose-only effect; inactive means flat fitted curve, though single readings scatter. For the sample, actives were picked, then their nearest neighbours and some compounds at random.
# Experiment: qHTS Assay for Modulators of Hemoglobin Beta Chain Splicing
# Settings: HBB splicing reporter cell assay, EGFP reporter with mutant IVS2-654 intron; Potency: activation; series mostly up to 46.1 µM
# Excerpt: NIH Chemical Genomics Center [NCGC]
# NIH Molecular Libraries Screening Centers Network [MLSCN]
# PI Name: Dr. Ryszard Kole
# Modulation of Alternative Splicing as Therapy
# Abnormal splicing is associated with a number of diseases, including cancer and genetic diseases such as cystic fibrosis, muscular dystrophy and beta-thalassemia. Alteration of disease associated splicing patterns provides a promising target for treatment. […] Mutations in the second intron of the beta-globin gene at positions are clinically relevant and cause mis-splicing which results in an out of frame gene product.
# EGFP-654 and 705 HeLa Cells as screen system.
# HeLa cell lines were stably transfected with a construct in which the EGFP (enhanced green fluorescent protein) cDNA was interrupted by the second intron of the beta-globin gene (IVS2-654). The ISV2 intron contains mutations which cause mis-splicing of EGFP and premature termination of EGFP which results in a nonfluorescent protein product. […] Expression of the transgene was driven by the CMV promoter. We concluded that a low molecular weight compound, which restored correct splicing of intron 2 would also generate functional EGFP protein, resulting in a fluorescent signal. Thus, the HeLa cells that express the EGFP-654 construct can be used for high throughput screening of a chemical library.
# NCGC Assay Protocol Summary:
# High Throughput Screening. Freshly thawed HeLa EGFP-654 cells were seeded in 5 ul of optimem media (Invitrogen) containing 2 % fetal calf serum (Hyclone) and 1x penicillin/streptomycin (Invitrogen) at a concentration of 500 cells per well in 1536-well plates. Cells were incubated overnight at 37C in 5% CO2. The next day, cells were treated with DMSO, 500 nM antisense ISV2 654 PNA control oligo, or library compound and allowed to grow at 37C in 5% CO2 for 2 days. The PNA oligo blocked the mutation site in the intron and allowed proper (wild type) splicing to occur, resulting in full length EGFP expression and also allowed for optimization of the assay parameters. Plates were read in the Acumen Explorer (TTP Labtech) using 488 nm laser excitation and 500-520 nm emission PMT filter in a 1 x […] capture mode. Fluorescnet Fluorescent objects ranging in size from […] were measured and the total peak GFP intensity for each well was used for data analysis.
# Keywords: Thalassemia, beta-thalassemia, beta-globin, EGFP, ISV2 654, ISV2 705, SSO, PNA, antisense, splicing, MLSMR, MLSCN, NIH Roadmap, qHTS, NCGC
# Potency means the concentration at half of the fitted maximal effect.
Compound,activation,Potency
C[C@]12C=CC(=O)C=C1CC[C@@H]1[C@@H]2C(=O)C[C@@]2(C)[C@H]1CC[C@]2(O)C(=O)CO,inactive,–
N#Cc1cccc(-c2nc3cnc(N4CCNCC4)nc3n(C3CC3)c2=O)c1,inactive,–
C[C@H](CCC(=O)O)[C@H]1CC[C@@H]2[C@H]3CC[C@H]4C[C@H](O)CC[C@@]4(C)[C@@H]3CC[C@@]21C,"1.15% [at 9.22 µM, normalised to 500 nM splice-correcting PNA] (inactive)",–
C[C@@H]1O[C@@H](O[C@@H]2[C@@H](O)[C@H](OCCc3ccc(O)c(O)c3)O[C@H](CO[C@@H]3O[C@H](CO)[C@@H](O)[C@H](O)[C@H]3O)[C@H]2OC(=O)/C=C/c2ccc(O)c(O)c2)[C@H](O)[C@H](O)[C@H]1O,inactive,–
OCCN1CCN(CC/C=C2\c3ccccc3Sc3ccc(C(F)(F)F)cc32)CC1,inactive,–
N#Cc1cccc(-c2ccc3ncnc(NCc4cccs4)c3c2)c1,inactive,–
COC(=O)[C@@]1(C)C=C[C@@H](Cc2ccccc2)N1C(C)=O,inactive,–
Clc1ccc(C(c2ccc(Cl)cc2)n2cc[n+](C[C@@H](OCc3ccc(Cl)cc3Cl)c3ccc(Cl)cc3Cl)c2)cc1,inactive,–
O=c1c(-c2cccs2)nc2cnc(Oc3ccccc3)nc2n1-c1ccccc1,inactive,–
COc1ccccc1-c1nc(N2CCN(C)CC2)c2ccccc2n1,inactive,–
COC(=O)C1(Cc2ccccc2)C=C2C(=C(C)C(=O)C2C)CN1 (centres undefined),inactive,–
CC(=O)/C(C)=N\O,inactive,–
COC(=O)[C@@]1(Cc2ccccc2)[C@H]2c3cc(C(=O)N(C)C)n(CCSCCO)c3C[C@H]2CN1C(=O)c1ccccc1,inactive,–
C[N+]1(CCN=C=NC2CCCCC2)CCOCC1,"6.02% [at 9.22 µM, normalised to 500 nM splice-correcting PNA] (inactive)",–
COC(=O)N1CCC2(CCCN(Cc3ccccc3OC)C2)CC1,inactive,–
CCCNC(=O)OC[C@@H]1O[C@H](c2ccccc2)C=C[C@@H]1Oc1ccc(OC)cc1,"-1.16% [at 9.22 µM, normalised to 500 nM splice-correcting PNA] (inactive)",–
CN(C)C(=O)c1ccc(-c2cncnc2NC2CCNCC2)cc1,inactive,–
COc1ccc2[nH]cc(CCNc3nc(-c4cccc(NS(C)(=O)=O)c4)nc4ccccc34)c2c1,inactive,–
COc1ccc(Br)c2c1C[C@H](C(=O)O)CC2,"3.18% [at 9.22 µM, normalised to 500 nM splice-correcting PNA] (inactive)",–
OC(CCl)CCl,inactive,–
CCNc1ncc2nc(CCc3ccccc3)c(=O)n(-c3ccc(OC)cc3)c2n1,inactive,–
c1ccc(CSCCc2ccncc2)cc1,"2.45% [at 9.22 µM, normalised to 500 nM splice-correcting PNA] (inactive)",–
NC[C@@H]1O[C@H](O[C@@H]2[C@H](O[C@@H]3O[C@H](CO)[C@@H](COC[C@H]4O[C@@H](CN)[C@@H](O)[C@@H](O)[C@@H]4N)[C@@H]3O)[C@@H](O)[C@@H](N)C[C@H]2N)[C@@H](N)[C@H](O)[C@@H]1O,inactive,–
CCCCCCc1ccc(O)cc1O,inactive,–
CC(C)(C)NCC[C@@H](O)c1cc(C(F)(F)F)nc2c(C(F)(F)F)cccc12,"0.766% [at 9.22 µM, normalised to 500 nM splice-correcting PNA] (inactive)",–

Compound,activation,Potency
CN1[C@H]2CC(OC(=O)[C@@H](CO)c3ccccc3)C[C@H]1[C@H]1O[C@H]12 (some centres undefined),inactive,–
COC(=O)[C@@]1(Cc2ccccc2)[C@H]2c3cc(C(=O)N4CCCC4)n(Cc4ccc(C)o4)c3C[C@H]2CN1C(=O)c1ccccc1,inactive,–
S=c1[nH]nc(SCc2ccccc2Cl)c2[nH]cnc12,"3.49% [at 9.22 µM, normalised to 500 nM splice-correcting PNA] (inactive)",–
CCOc1ccc(N=NS(=O)(=O)O)cc1,"3.52% [at 9.22 µM, normalised to 500 nM splice-correcting PNA] (inactive)",–
Cc1cccc(C(=O)O)c1,inactive,–
CC(=O)N1CCC2(CC1)CCN(c1ccncc1)CC2,inactive,–
COCCNc1ncnc2ccc(-c3cccnc3)cc12,inactive,–
Brc1cc(Br)c(Oc2cc(Br)c(Br)cc2Br)cc1Br,inactive,–
COC(=O)[C@H](C)[C@H]1C[C@]1(C)[C@H](NC(=O)OCc1ccccc1)c1ccccc1,inactive,–
Cc1c(NC(=O)c2cccnc2)c(=O)n(-c2ccccc2)n1C,"-1.86% [at 20.6 µM, normalised to 500 nM splice-correcting PNA] (inactive)",–
COC(=O)CCCCCN1C(=O)NC(c2ccc(-c3ccccc3)cc2)C(C(=O)OCc2ccccc2)=C1C (centres undefined),inactive,–
C=CCOC(=O)c1ccccc1C(=O)OCC=C,inactive,–
Oc1ccc(O)c2c(O)cccc12,inactive,–
N#CCCn1c(=O)c(-c2cc(F)cc(F)c2)nc2cnc(Oc3ccccc3)nc21,inactive,–
CCOC(=O)[C@]1(C(/C=C/c2ccco2)NC(=O)OC)CCCC1=O (some centres undefined),"0.739% [at 9.22 µM, normalised to 500 nM splice-correcting PNA] (inactive)",–
CC[N+](C)(CC)CCC[n+]1c(-c2ccccc2)c2cc(N)ccc2c2ccc(N)cc21,inactive,–
O=C(c1ccc([N+](=O)[O-])cc1)[C@@H](Br)[C@@H](Br)c1ccnc2ccccc12,"0.675% [at 9.22 µM, normalised to 500 nM splice-correcting PNA] (inactive)",–
O=C(O)[C@H](CCc1ccccn1)c1ccccc1,"1.34% [at 9.22 µM, normalised to 500 nM splice-correcting PNA] (inactive)",–
O=C(c1csnn1)N1CCC2(CC1)CN(c1ncccn1)C2,inactive,–
CC(=O)OCC1OC(C#CCCCc2ccccc2)C=CC1OC(C)=O (centres undefined),"-0.748% [at 9.22 µM, normalised to 500 nM splice-correcting PNA] (inactive) and 1.62% [at 9.22 µM, normalised to 500 nM splice-correcting PNA] (inactive)",–
COc1ccc(/C=C/NC(=O)c2ccc(OC)cc2)cc1,"0.0031% [at 9.22 µM, normalised to 500 nM splice-correcting PNA] (inactive)",–
CCNc1ncc2ncc(=O)n(CCc3ccccc3)c2n1,inactive,–
C[C@H]1O[C@@H](CC(=O)O)Cc2c1c(O)c1c(O)cc(-c3cc(=O)c4c(=O)c5c(c(=O)c=4c3=O)C[C@H](CC(=O)O)O[C@@H]5C)c(O)c1c2O,"4.76% [at 9.22 µM, normalised to 500 nM splice-correcting PNA] (inactive)",–
Cc1cc(Cl)ccc1OCC(=O)Oc1c(Cl)c(Cl)c(Cl)c(Cl)c1Cl,"0.153% [at 9.22 µM, normalised to 500 nM splice-correcting PNA] (inactive)",–
Cc1[nH]c(N)nc(=S)c1CCCNc1ccccc1,"0.0064% [at 9.22 µM, normalised to 500 nM splice-correcting PNA] (inactive)",–

Compound,activation,Potency
COc1ccccc1CNc1nc(-c2c(C)noc2C)nc2ccccc12,inactive,–
Cc1cc2nc3c(=O)[nH]c(=O)nc-3n(C[C@H](O)[C@H](O)[C@H](O)CO)c2cc1C,inactive,–
CCCn1c(-c2ccc(F)cc2)nc2c(NC3CCN(Cc4ccccc4)C3)nc(C)nc21 (centres undefined),inactive,–
CN1C(=O)C[C@H](c2ccccc2)C1=O,inactive,–
CN(C)C(=O)c1ccc(-c2cncnc2Nc2ccccc2)cc1,inactive,–
C/C(CCN1CCc2nc(-c3ccccc3)c(-c3ccccc3)cc2C1)=N\O[C@@H](C)c1cn([C@@H]2COC[C@@H]2O)nn1,"-1.08% [at 9.22 µM, normalised to 500 nM splice-correcting PNA] (inactive)",–
COC(=O)C1(C)C=CC2(CCCCC2)N1C(C)=O (centres undefined),inactive,–
Nc1ccc2c3c(cccc13)C(=O)NC2=O,–,31.6 µM (active)
COC(=O)[C@@]1(Cc2ccc(F)cc2)[C@H]2c3cc(C(=O)N4CCCC4)n(Cc4ccc(OC(F)(F)F)cc4)c3C[C@H]2CN1C(=O)c1ccccc1,inactive,–
COC(=O)[C@@]1(Cc2ccc(F)cc2)[C@H]2c3cc(C(=O)N(C)C)n(CCc4c[nH]c5ccc(OC)cc45)c3C[C@H]2CN1C(=O)c1ccccc1,inactive,–
COc1ccc2[nH]cc(CCNc3ncnc4ccc(-c5ccc(C(=O)N(C)C)cc5)cc34)c2c1,inactive,–
Cc1noc(C)c1-c1nc(Nc2ccccc2)c2ccccc2n1,inactive,–
O=c1cc(-c2ccccc2)[nH]c2nc(Cl)ccc12,inactive,–
COc1ccc(NC(=O)N2CC3(CCN(C(C)=O)CC3)C2)cc1,inactive,–
O=C(c1ccco1)N1CCC2(CC1)CCN(c1ncccn1)CC2,inactive,–
CCCCCCN(C(=O)CCCCCN1C(=O)NC(c2ccc(C(F)(F)F)cc2)C(C(=O)OCc2ccccc2)=C1C)C(C(=O)NCCCC)c1ccc(OCC(=O)OC)c(C(=O)OC)c1 (centres undefined),inactive,–
O=C(O)/C(=C/c1c(C(=O)O)[nH]c2cc(Cl)cc(Cl)c12)c1ccccc1,inactive,–
O=C1C(c2[nH]c3ccccc3c2O)=Nc2ccccc21,inactive,–
CCCCC(CC)CN (centres undefined),inactive,–
COCCn1c(=O)c(-c2cc(F)cc(F)c2)nc2cnc(N3CCNCC3)nc21,inactive,–
O=C(c1ccco1)N1CCC[C@@]2(CCN(Cc3nccs3)C2)C1,inactive,–
COC(=O)c1ccc(C(NC(=O)OCc2ccccc2)/C(C)=C/[C@@H](C)C(=O)NCc2cc(C)on2)cc1 (some centres undefined),inactive,–
CC(=O)CC(C)C,inactive,–
CCCC[C@@H]1C[C@H]1C(NC(=O)c1ccc(-c2ccccc2)cc1)c1ccc(-c2ccccc2)cc1 (some centres undefined),inactive,–
